Results on 40 molecules are retold here after PubChem BioAssay (NCI).

“And” between values parts separate entries of the source, which are not always exact repeats. Equal values may be shown once. Compounds without any hit were thinned out: in the full panel of roughly 83,000, 20% have a hit.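 Activity criterion: percent growth below 10, measured after cells in 96-well plates were exposed to a single compound concentration for 48 hours.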 The source made the active and inactive calls.

The test has as its system MDA-MB-468 breast. As to the kind of experiment: NCI-60 one-dose screen, 48 h (100 = growth as untreated, 0 = no growth, -100 = all killed). To be noted: 10 µM unless noted.
In the case of `Cn1cc(-c2csc(-c3c[nH]c4ccc(F)cc34)n2)c2cnccc21`, the growth was -49.6% (active).
For the molecule `CCOC(=O)C1=C(C)NC(C)=C(C(=O)OC(C)C)C1c1cccc(C#N)c1` (stereo not given), the growth was 79.4% (inactive).
The same measure for `COc1cc2c3cc1Oc1c(OC)c(OC)cc4c1C(Cc1ccc(O)c(c1)Oc1ccc(cc1)CC3N(C)CC2)N(C)CC4` (stereo not given): -72.3% (active); for `Cc1ccc(S(=O)(=O)NCCCNc2nccc(-c3[nH]c(-c4ccccc4)nc3-c3ccc(F)c(O)c3)n2)cc1`: 33.9% (inactive); for `COc1cc(-c2nc3cc(Cl)c(Cl)cc3[nH]2)ccc1OCC(=O)N=Nc1c(O)[nH]c2ccc(Cl)cc12`: -56.3% (active).
The value for `COC(/C=C/c1ccc([N+](=O)[O-])cc1)OC` was 73.4% (inactive); that for `CCN(CC)CCOc1ccc2ccc(=O)oc2c1` was 86% (inactive).
The same measure for `O=C(O)CCCl`: 94.6% (inactive); for `COc1cc(C(=O)n2nc(N3CCN(C)CC3)c3cc(N)ccc32)cc(OC)c1OC`: 0.604% (active).
Regarding `O=C(NCCN1CCC(O)CC1)c1cc2c(o1)C(=O)c1ccccc1C2=O`, the growth is -85.8% (active).
The same measure for `C[C@]12CC[C@@H]3c4ccc(O)c(N)c4CC[C@H]3[C@@H]1CC[C@@H]2O`: 59.8% (inactive); for `COc1ccc2c(c1)Oc1nc(N)c(C#N)c(N)c1C2Sc1ccc(SC)cc1` (stereo not given): -40.8% (active).
The same measure for `Cc1ccc2cccc([N+](=O)[O-])c2n1`: 107% (inactive) and 100% (inactive); for `S=C1SCN(Cc2cccs2)CN1Cc1cccs1`: 40.4% (inactive).
Take `COc1cccc(-c2nc3sccn3c2-c2ccnc(NCCCNS(=O)(=O)c3ccc(Cl)cc3)c2)c1`: the growth was 34.3% (inactive).
Turning to `O=c1oc2ccc(Cl)cc2c(=O)n1-c1ccc(F)cc1F`, the growth was -4.5% (active).
For `COc1cc(/C=N/NC(=O)c2cnn3c2NC(c2ccccc2)C3)ccc1OCc1ccccc1` (stereo not given), the growth is 1.21% (active).
Turning to `COc1ccc(-c2nc(N/N=C/c3c[nH]c4ccccc34)nc(N3CCOCC3)c2C#N)cc1`, the growth is 97.8% (inactive).
Turning to `CCCCCCCCCCCCNC(=O)[C@H]1CSC(c2cc(Br)cs2)N1` (stereo not given in full), the growth was -48.7% (active).
Regarding `COc1ccc2c(c1)N(CCO)C1=C(C(=O)OC1)C2c1ccccc1` (stereo not given), the growth is -14.2% (active).
For the molecule `COc1cc(Cc2cc(-c3ccccc3)nn(Cc3ccccc3)c2=O)cc(OC)c1OC`, the growth is 28.4% (inactive).
Consider `CNC(=O)c1cc(Oc2cccc3nc(Nc4ccc(Oc5ccccc5)cc4)ccc23)ccn1`, for which the growth was 63.7% (inactive).
The value for `C#Cc1cccc(Nc2ncnc3ccc(NC(=O)c4ccccc4)cc23)c1` was -28.5% (active); that for `CCOC(=O)C1(C(=O)OCC)N=C(c2ccccc2)C=C1c1ccccc1` was 94.1% (inactive); that for `COc1cc(O)c2c(c1)/C=C/C[C@H](O)[C@H](O)C(=O)/C=C\C[C@H](C)OC2=O` was -24.3% (active).
Regarding `CCN1CCN(c2cc(C(=O)Nc3nc4ccc(Oc5ccnc(C(=O)NC)c5)cc4s3)cc(C(F)(F)F)c2)CC1`, the growth was 43.3% (inactive).
For `Cc1ncc(C(=O)Nc2ccc(CN3CCN(C)CC3)c(C(F)(F)F)c2)cc1C#Cc1cnc(N)c2ccc(C#N)cc12`, the growth is 48.2% (inactive).
With `COc1cc(-c2nn(-c3ccc(C)cc3)cc2C(=O)O)ccc1O`, the growth is 121% (inactive).
The same measure for `CCN(CC)c1ccc(NC(C(=O)c2ccccc2)c2ccccc2)cc1` (stereo not given): 1.41% (active).
On to `O=C(/C=C/C12c3ccccc3C(c3ccccc31)C1C(=O)N(c3ccccc3)C(=O)C12)c1ccc(Cl)cc1` (stereo not given), for which the growth is 3.08% (active).
The value for `COCC(N)=O` was 101% (inactive); that for `COc1ccc(-c2cc(-c3cc(OC)ccc3OC)nc(SCC(C)=O)c2C#N)cc1` was 56.2% (inactive); that for `O=C(CN1CCN(c2cc(=O)n(-c3ccccc3)c3ccccc23)CC1)Nc1ccc(F)cc1` was 9.45% (active).
As to `CCN(CC)CCSCCCNc1c2ccc(Cl)cc2nc2ccc(OC)cc12`, the growth was -50.2% (active).
The value for `O=C1Nc2ccccc2SC1C1SC(=S)N(Cc2ccccc2)C1=O` (stereo not given) was 31.4% (inactive).
The same measure for `O=C(CCNCc1ccccc1)c1ccccc1`: 98.2% (inactive).
On to `O=c1c2cc(F)cc(Cl)c2sc2c(NCCCNCCO)nc3ccccc3c12`, for which the growth is 78.2% (inactive).
As for `O=C(Cn1cc(CN2C(=O)c3ccc([N+](=O)[O-])cc3C2=O)nn1)Nc1ccc(F)cc1Cl`, the growth was 97.9% (inactive).
`COC(=O)[C@]12CC[C@@H](C)[C@H](C)[C@@H]1C1=CC[C@@H]3[C@@]4(C)C(C#N)=CC(C)=C4CC[C@@]3(C)[C@]1(C)CC2`: the growth is 76.7% (inactive).
The same measure for `N#CC1C(C#N)C(C(=O)c2ccc(Br)cc2)N2c3ccccc3C=CC12` (stereo not given): -7.38% (active).
